Vaccinia pol inh: vaccinia E9 polymerase processive synthesis inhibition | in vitro processive DNA synthesis, absorbance read-out; hits give low values | normalized absorbance, % (test concentration not listed) | actives 0.94% (n = 46,000) | AID 493162; in the data active = normalized absorbance mostly below about 85%, no sharp cut-off; inactive = mostly above about 86%
* hit, by the source's call. This is one part of a sample in which hits are shown more often than they occur.

SMILES | Vaccinia pol inh
c1c2c(cc3sc(N4CCOCC4)nc13)OCCO2 | 98
CCn1c(=O)c2cc(C(=O)NCCCN3CCCCCC3)sc2c2ccccc21 | 60
COC(=O)c1ccc(NC(=O)C(c2ccccc2)c2ccccc2)cc1 | 102
Oc1ccc(Nc2nc(N3CCOCC3)c3ccccc3n2)cc1 | 89
COc1ccc2c(c1)cc1n2CCN=C1N | 90
COc1ccc(N=c2cc(-c3ccc(OC)cc3)oc3ccc(O)cc23)cc1 | 63*
Cc1nn(-c2ccccc2)c(OC(=O)c2cccs2)c1Sc1ccccc1 | 101
N#C/C(=C\c1cccs1)c1csc2ccc(Cl)cc12 | 111
Cc1ccc2[nH]c(=O)c(CN3CCOCC3)c(-c3ccccc3)c2c1 | 67*
O=C(CSc1ncccn1)c1ccccc1 | 103
O=Nc1c(-c2c(O)[nH]c3ccccc23)[nH]c2ccccc12 | 83*
CC(=O)/C(C#N)=C(\N=C\N(C)C)SCc1c(Cl)cccc1Cl | 102
C[n+]1cc(-c2ccc3ccccc3n2)cc2ccccc21 | 85*
CCN(CC)S(=O)(=O)c1ccc2oc(C(=O)Nc3cccc(Cl)c3)c(C)c2c1 | 106
COc1ccc(N(C(=O)c2cc(C)cc(C)c2)C2C=CS(=O)(=O)C2)c(OC)c1 (configuration not stated) | 100
CCOC(=O)Nc1ccc(Br)cc1C(NCC(=O)OC)c1ccccc1 (configuration not stated) | 98
O=C1/C(=C\c2ccc(Br)o2)CC/C1=C/c1ccc(Br)o1 | 19*
COc1ccc(OCCC(=O)OCc2ccccc2)cc1 | 99
Nc1cc(=O)n(Cc2ccccc2)c(=O)n1-c1ccccc1 | 96
CN(C(=O)c1ccc2c(=O)n3c(nc2c1)CCCCC3)C1CCCCC1 | 67*
CSc1nnc(N2C(=O)CC(c3ccccc3)C3=C2CCCC3=O)s1 (configuration not stated) | 105
C/C(NCc1ccncc1)=C(\C#N)C(N)=O | 112
CCOC(=O)c1c(C)oc2c1c(C=NCc1ccco1)c(O)c1ccccc12 | 100
Cc1ccc(-n2c(=O)c3c(c4cc(C)ccc4n3C)n(CC(N)=O)c2=O)cc1 | 93
O=C(O)COc1ccc2c(-c3ccccc3)cc(=O)oc2c1 | 102
SMILES | Vaccinia pol inh
COC(=O)c1ccc([C@H]2C(C#N)=C(N)C(C#N)(C#N)C3=CCC(C(C)(C)C)C[C@@H]32)cc1 (some centres not stated) | 99
O=C(NCc1ccc(S(=O)(=O)NCCN2CCCC2)s1)c1ccc(Cl)cc1 | 104
CCN1C(=O)/C(=C2/C(=O)N(Cc3ccc(Cl)cc3)c3ccccc32)SC1=S | 104
Cc1ccc(N(C)C(=O)CCS(=O)(=O)c2ccc3c(c2)n(C)c(=O)c(=O)n3C)cc1 | 98
O=c1cc(-c2ccccc2)[nH]c(=O)[nH]1 | 105
O=S(=O)(c1cc(Cl)sc1Cl)N1CCSCC1 | 115
Nc1ccccc1-c1nnc(-c2ccc(-c3ccccc3)cc2)o1 | 66*
CSc1nc2ccc3nc(NC(=O)c4ccccc4Cl)sc3c2s1 | 100
c1ccc(-c2cc(N3CCOCC3)cs2)cc1 | 88
Cc1ccccc1C1CC(=O)c2c(ccc3ccccc23)N1 (configuration not stated) | 99
COc1ccc(-c2cc(=NC(CC(C)C)C(=O)O)c3cc(C)ccc3o2)cc1 (configuration not stated) | 98
CCN1CCCC1CNC(=O)c1noc2c1COc1ccc(C)cc1-2 (configuration not stated) | 63*
CN(C)/C=C/C=C1\N=C(c2ccccc2)OC1=O | 103
COc1ccc(-c2ccc3ccccc3n2)cc1OC | 101
CCNC(=O)Oc1cccnc1I | 104
Clc1ccc(-c2cc(-n3cnc4ccccc43)n[nH]2)cc1 | 96
O=C(O)c1ccc(C2Nc3ccccc3C3C=CCC32)cc1 (configuration not stated) | 10*
FC(F)(F)Oc1ccc(N=Cc2ccc(Br)cc2)cc1 | 98
CCCOC(=O)c1ccc(NCC(=O)Nc2ccc(C)cc2)cc1 | 86
CN(C)c1ccc(N/C=C2/CCCC2=O)cc1 | 100
CC1CCCC(C)N1C(=O)Cn1cc(/C=C2/C(=O)N(C)c3ccccc32)c2ccccc21 (configuration not stated) | 122
FC(F)(F)c1ccc(C=Nn2c(-c3ccccc3)n[nH]c2=S)cc1 | 98
Cc1ccc(N(CC(O)Cn2c3ccccc3c3ccccc32)S(=O)(=O)c2ccccc2)cc1 (configuration not stated) | 101
CN(C)CCNC(=O)c1cc2c(s1)-c1ccc(Cl)cc1SC2 | 55*
FC(F)(F)c1cc(Br)ccc1N=Cc1ccccc1 | 107
SMILES | Vaccinia pol inh
COC(=O)c1ccc(CSc2nnc3n(N)cnn23)cc1 | 101
Cc1nn(-c2ccccc2)c(Cl)c1C(=O)NC1CCS(=O)(=O)C1 (configuration not stated) | 107
CCCc1oc2c(cc(NS(=O)(=O)c3ccc(CC)cc3)c3ccccc32)c1C(=O)OCC | 99
COC(CNC(=O)C1CCN(Cc2nc(-c3ccc(Cl)cc3)oc2C)CC1)OC | 101
CCCCC(CC)CSc1nc2ncccc2[nH]1 (configuration not stated) | 102
O=c1cc(-c2ccccc2)oc2cc(Cl)ccc12 | 98
CS(=O)(=O)N(Cc1ccc(C(=O)O)cc1)c1cccc(Cl)c1Cl | 98
O=c1c2ccccc2nc(SCc2c(F)cccc2F)n1Cc1ccccc1 | 76*
CC(=O)Nc1ccc2c(c1)C1C=CCC1C(c1cccc(Cl)c1Cl)N2 (configuration not stated) | 100
Nc1ccc(Br)cc1C(NCC(=O)O)c1ccccc1 (configuration not stated) | 89
COC(=O)CNC(=O)c1ccc(Cl)cc1 | 97
O=C(c1cc2nc(-c3ccco3)cc(C(F)(F)F)n2n1)N1CCSCC1 | 96
O=C(CSCc1ccc(Cl)cc1)c1ccccc1F | 97
Cc1ccc(Sc2cnc3ccccc3n2)cc1 | 119
S=C(Nc1ccccc1)Nc1ccccc1-c1nc2ccccc2[nH]1 | 68*
CC(C)C1Nc2ccc(C(=O)O)cc2C2C=CCC21 (configuration not stated) | 78*
COc1ccc(/C=C2\SC(N)=NC2=O)cc1O | 99
Cc1ccc(Sc2cn[nH]c2C)cc1 | 73*
O=C(O)c1cccc(N2C(=O)CCC2=O)c1 | 101
Cc1ccc(Cn2nnc3c(=O)n(Cc4ccc(C(F)(F)F)cc4)cnc32)cc1 | 98
OC(CN1CCCCC1)C(F)(F)F (configuration not stated) | 116
CC(NC(=O)c1ccc(C(=O)NC(C)c2ccccc2)s1)c1ccccc1 (configuration not stated) | 99
O=C(O)c1cc(-c2cccs2)nc2ccccc12 | 91
Oc1ccc(-c2csnn2)cc1 | 93
COC(=O)C1=C(O)/C(=C\c2cccc3ccccc23)N=C1C | 99
SMILES | Vaccinia pol inh
CCCOc1cccc2c1CCN(Cc1ccccc1)C2=O | 100
CCOc1cccc2sc(NC(=O)c3ccccc3F)nc12 | 105
Cc1cc(SCC(=O)Nc2ccccc2)c2ccccc2n1 | 102
COc1ccc(-n2nc3c(c2NC(=O)c2cccc(F)c2)CS(=O)C3)cc1 (configuration not stated) | 100
COC(=O)c1ccc(Nc2ccccc2)cc1 | 102
O=C(O)c1ccccc1NCc1ccc(Cl)cc1 | 53*
O=C(c1ccccn1)c1conc1-c1c(Cl)cccc1Cl | 103
O=C(/C=C/c1ccco1)C1(O)CCCCC1 | 91
O=C(O)/C=C/c1ccc2c(c1)CCC2 | 96
O=C1c2cccc3cccc(c23)C(=O)N1NCCO | 80*
CC(C)C(=O)Nc1nc(-c2cc3ccccc3oc2=O)cs1 | 100
Cc1nc(S(=O)(=O)c2ccc(Cl)cc2)c(N2CCOCC2)o1 | 105
O=C(O)c1cccc(N2C(=O)/C(=C/c3ccccc3)SC2=S)c1 | 90*

Source: PubChem BioAssay (ICCB-Longwood Screening Facility, Harvard Medical School)
